A selection: hits, their analogues and other compounds. The true share with any hit is near 7.9%.
Marburg entry inh – Marburg virus entry inhibition. Marburg virus pseudotyped entry inhibition, cell reporter. Potency, µM (doses to about 37.8 µM), for inactives: at the top dose activity change, negative = inhibition, most hits filed as inhibitors. 300,000 compounds, 1.8% hits. AID 540276; calls by dose curve; tested in HEK293 cells; also: potency is read from the fitted curve at half-maximal effect
Lassa entry inh – blocks Lassa virus binding to or entry into cells; Lassa virus pseudotype entry inhibition, cell reporter; Potency, µM (top dose mostly 37.9 µM), without a hit: at the highest dose activity change, negative = inhibition, usual class: inhibitors; 300,000 compounds, 1.2% hits; AID 540256; calls by dose curve; tested in HEK293 cells; also: potency is read from the fitted curve at half-maximal effect; nearly all actives have a fitted effect of over 50% in size
FMDV antiviral – foot and mouth disease virus antiviral activity | 410,000 compounds, 1.2% hits | Potency, µM (series often up to 57.9 µM), for inactives: top-dose activity change, negative = inhibition, hits mostly inhibitors | AID 1159524 | FMDV antiviral cell-based qHTS; calls by dose curve; tested in HEK293T cells; also: read-out not given here; potency is read from the fitted curve at half-maximal effect; nearly all actives have a fitted effect of over 45% in size
HCV inhibitor – inhibitors of hepatitis C virus infection; 340,000 compounds, 3.4% hits; Potency, µM (series often up to 41.8 µM), for inactives: top-dose activity change, negative = inhibition, actives largely listed as inhibitors; Huh7.5.1 HCVcc-Cre infection, luciferase reporter, 44 h; active = well fitted inhibition curve with a large enough effect; inconclusive = small, poorly fitted or top-dose-only effect, or another doubt; inactive = no such curve, though single readings can be large or run the other way; also: potency is read from the fitted curve at half-maximal effect
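Reporter virus HCVcc-Cre (~0.5 moi) infects cells exposed to compound; seeding density 1,000 cells/well with 4 h settling beforehand. Luminescence, 15 sec read, taken 44 h post-infection following a 15 min RT substrate incubation.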
HCMV inh – blocks human cytomegalovirus replication; AID 1259415; 410,000 compounds, 4.5% hits; activity change, negative = inhibition, % at 57.5 µM; HFF cells, HCMV-luciferase reporter, 72 h; hits give low values; in the data active = activity change below about -60%; inconclusive = no clear call, values can overlap the other calls; inactive = above about -39%
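Two-dose cell screen: HFF monolayers treated with compounds and infected with luciferase-expressing HCMV at 1 PFU/cell, 72 h at 37C, then lysed for luciferase measurement.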
* hit, by the source's call; ? = inconclusive; . = no result given; ! = not confirmed by another sample; [ ] = dose if it differs, or a comment. % is scaled to controls: 0 for no effect and ±100 for the full control effect.

SMILES | Marburg entry inh | Lassa entry inh | FMDV antiviral | HCV inhibitor | HCMV inh
CN(C)c1ccc(/C=C/[N+](=O)[O-])cc1 | -15.2% | 0.3% | -28.1% | 9.7% | 4.3
CCOC(=O)c1c(NC(=O)COC(=O)C2CCC2)sc(C(=O)N(C)C)c1C | 9.4% | 4.6% | -19.7% | -25.0% | 18.1
CC(C)Cn1c(/C=C/c2ccccc2)nc2ccccc21 | ? | -5.6% | -3.8% | ? | 10.8
CCOc1ccccc1C(=O)Nc1ccc(S(=O)(=O)N2CCOCC2)cc1 | ? | ? | -16.5% | 12.6µM* | -11.2
Cc1ccccc1N1CC(O)(c2cccs2)[N+]2=C1CCCC2 (stereo not drawn) | -13.8%[46.1 µM] | -8.0% | -4.2% | ? | -60.2*
Cc1ccccc1C(=O)Nc1ccnn1C1CCN(C(=O)c2cnsn2)CC1 | . | . | -7.6% | 14.3% | -21.5
CCN(c1ccccc1)S(=O)(=O)c1ccc(NCC2COc3ccccc3O2)nc1 (stereo not drawn) | ? | 16.4µM* | ? | 11.2µM* | 7.9
CCCCC(=O)NC(c1ccc(N(C)C)cc1)c1ccc2cccnc2c1O (stereo not drawn) | ? | ? | 9.9% | 3.98µM* | -102.2*
COc1ccc(S[C@]2(C(=O)N3CCCC3)CC(=O)N(c3ccc4ccccc4c3)[C@@H]2c2ccc(OC)cc2)cc1 | . | . | . | . | 22.3
O=c1c2ccccc2nc(/C=C/c2c[nH]c3ccccc23)n1CCO | -6.5%[46.1 µM] | ? | 0.0% | ? | -12.0
CCOC(=O)c1cccc(NC(=O)CN(c2ccc(C)cc2)S(=O)(=O)c2c(C)n[nH]c2C)c1 | 1.9% | ? | -23.5% | 8.7% | 11.7
CCOC(=O)c1cccc(NC(=O)NCc2ccc3c(c2)CCN3C(=O)c2ccccc2)c1 | . | ? | 39.8µM* | . | ?
COc1ccc(N(C(=O)CCl)C(C(=O)NCCc2ccccc2)c2cccs2)cc1Cl (stereo not drawn) | ? | 25.9µM* | 20µM* | 0.562µM* | -102.8*
COc1ccc(CC(=O)Nc2nnc3n2CCS3)cc1 | . | 9.7%[46.1 µM] | -4.6% | . | 1.9
CCN(CC)c1ccc(/C=N/NC(=O)c2c(Cl)cnn2C)c(O)c1 | 1.12µM* | 20.6µM* | 20.9% | 3.55µM* | -101.1*
COc1ccccc1Nc1nnc(SCC(=O)NC(=O)Nc2ccc3c(c2)OCCO3)s1 | 15.0% | ? | -2.9% | -1.9% | 30.2
Fc1ccc(-n2cc(CNCCc3cccnc3)c(-c3ccccc3Cl)n2)cc1 | ? | ? | -17.9% | -21.7% | -5.3
N#CC(C#N)=Cc1cn(-c2ncc(C(F)(F)F)cc2Cl)c2ccccc12 | 2.3%[46.1 µM] | -14.7% | -29.5% | 15.0% | 2.1
COC(=O)C(Sc1ccc(Cl)cc1)C1SC(=S)N(Cc2ccccc2)C1=O (stereo not drawn) | . | . | 31.6µM* | . | -5.2
CC(C)C(=O)NC(c1ccco1)c1ccc2cccnc2c1O (stereo not drawn) | ? | ? | -18.5% | 3.98µM* | -101.8*
CCCCc1cc(=O)oc2cc(OCC(=O)N3CCOCC3)ccc12 | 12.3%[46.1 µM] | -1.2%[46.1 µM] | -4.9% | -8.3% | -80.6*
CCCC(=O)NC(c1ccc(N(C)C)cc1)c1c(O)ccc2ccccc12 (stereo not drawn) | ? | 3.2% | 13.4% | 1.8% | 42.1
CC(Sc1nc2ccccc2[nH]1)C(=O)Nc1ccccc1F (stereo not drawn) | ? | 14.2%[46.1 µM] | -15.6% | 3.0% | -73.0*
CNC(=O)N1c2ccccc2CCc2ccccc21 | . | . | -15.2% | 10.5% | -11.2
COCC(C)n1c(C)cc(C(=O)CSc2nc(C)c(C)c(C)n2)c1C (stereo not drawn) | -3.8% | . | -16.1% | 10µM* | ?
SMILES | Marburg entry inh | Lassa entry inh | FMDV antiviral | HCV inhibitor | HCMV inh
O=C(c1cccc(S(=O)(=O)N2CCc3ccccc32)c1)N1CCN(c2ccccc2)CC1 | ? | 3.98µM* | -12.0% | 10µM* | ?
COc1ccccc1N1CCN(CC(O)COc2cccc3ccccc23)CC1 (stereo not drawn) | ? | 20.6µM*! | -17.2% | -39.2% | 17.0
Cc1ccc2nc(NC(=O)C3CCCN(S(=O)(=O)c4cccc5nsnc45)C3)sc2c1 (stereo not drawn) | ? | ? | -8.2% | 11.2µM* | -21.7
Cc1cc(C(=O)N2CCCC(N3CCN(c4cccc(C(F)(F)F)c4)CC3)C2)c(C)o1 (stereo not drawn) | . | . | -25.4% | 12.6µM* | 45.9
CC12CC3CC(C)(C1)CC(C(=O)Nc1nncs1)(C3)C2 | -12.0% | -10.8% | -20.9% | 3.6% | -17.3
COc1cccc(Cn2c(SCC(=O)N3CCN(c4ccc(F)cc4)CC3)nc3ccccc32)c1 | 5.6%[46.1 µM] | . | -26.6% | . | -14.8
CCCNc1nc(-c2ccccc2)c(C(=O)OCC)cc1C#N | ? | ? | ? | 3.16µM* | ?
CCc1cccc(-n2nnc(-c3nsc(NC(=O)c4cccc(OC)c4)n3)c2C)c1 | . | -5.9%[46.1 µM] | ? | . | ?
Cc1nc(N2CCN(C(=O)c3ccco3)CC2)c2oc3ccccc3c2n1 | ? | ? | ? | ? | 19.9
COc1ccc(-c2oc3ccccc3c2C(=O)OCc2ccc(O)cc2)cc1 | . | . | -11.2% | ? | 21.5
C/C(=N/NC(=O)c1ccncc1)c1ccc(NC(=O)c2ccccc2)cc1 | . | . | 21.6% | -23.6% | -30.6
Cc1cccc(-n2c(SCc3ccc([N+](=O)[O-])cc3)nnc2-c2c[nH]c3ccccc23)c1 | ? | ? | -29.2% | -6.5% | ?
CC(C)C(=O)NC(c1ccc([N+](=O)[O-])cc1)c1c(O)ccc2ccccc12 (stereo not drawn) | 6.4% | -2.9% | ? | -24.3% | -29.0
OC(CNCc1ccccc1)c1ccc(Cl)cc1 (stereo not drawn) | ? | 18.7%[46.1 µM] | -1.9% | 13.0% | 18.7
COc1cc2nc(Nc3cccc(F)c3)nc(N)c2cc1OC | ? | ? | -22.5% | -10.3% | 10.8
CN(C)c1ncc2nc(-c3cccs3)c(=O)n(CCC#N)c2n1 | . | . | -16.7% | . | .
CCCOc1ccc(CC2CCC(=O)NC2=O)cc1 (stereo not drawn) | . | . | 11.2µM* | 7.8% | -69.4*
Cc1ccc(Oc2cc([N+](=O)[O-])cc3c2C(=O)Nc2ccccc2O3)cc1 | ? | ? | ? | 12.6µM* | -78.0*
CC(=O)N1CCc2cc(NC(=O)c3ccc(C)cc3)ccc21 | ? | 16.4µM* | 0.0% | -28.9% | 77.2
CSCCC(NS(=O)(=O)c1ccc(Cl)cc1)C(=O)OCC(=O)NC1CC1 (stereo not drawn) | 0.3% | 6.4% | -1.5% | ? | -19.6
Cc1ccc2nc(NC(=O)C3CCN(S(=O)(=O)c4cccc5nsnc45)CC3)sc2c1 | ? | ? | ? | ? | -85.0*
CN(C)CCNc1ccc(CO)c2sc3ccc(O)cc3c(=O)c12 | 0.891µM* | 1µM* | -15.5% | ? | -97.5*
COCCN1C(=O)COCc2cc(-c3cnn(C)c3)ccc21 | . | . | . | . | 20.7
CSc1ccc(Cn2nnc(C(=O)Nc3ccc(C)cc3Cl)c2N)cc1 | 11.5%[46.1 µM] | -5.7%[46.1 µM] | 64.4% | . | -78.2*
CCOc1ccccc1CNC(=O)C1CCN(C(=O)N2CC(C)Oc3ccc(C)cc32)CC1 (stereo not drawn) | . | . | ? | ? | -15.8
COc1ccc(S(=O)(=O)N2CCN(CCCOc3ccc(F)cc3)CC2)cc1OC | 10µM* | ? | ? | 11.2µM* | ?
O=C(NCCNc1cc(Cl)ccc1[N+](=O)[O-])c1ccco1 | 7.5% | ? | 24.6% | -18.5% | -74.9*
